Assay results taken from PubChem BioAssay (Tox21).
Values joined by “and” are separate entries in the source; they are usually repeats but may differ in a detail not shown here. Equal values may be shown once. The source holds several records for some structures; these can differ, active in one and inactive in another. Active and inactive are the calls of the source. The call rests on the fitted dose curve.

Test: qHTS assay to identify small molecule agonists of the estrogen related receptor (ERR) signaling pathway from Tox21 library (AID 1224849); further: nearly all actives have a fitted effect of over 15% in size
Conditions: ERR reporter cell line, ONE-Glo luciferase, 18 h; at 42.5 µM (top of the series)
Text: National Center for Advancing Translational Sciences [NCATS]
NIH Chemical Genomics Center [NCGC]
U.S. Environmental Protection Agency [EPA]
National Institutes of Environmental Health Sciences [NIEHS]
National Toxicology Program [NTP]
Estrogen related receptors (ERRs), the first orphan nuclear receptors discovered, play an important role in the control of cellular energy metabolism. ERRs are required for high-energy production in response to the environmental challenges. ERR-alpha was also identified as an adverse marker for breast cancer progression; ERR-alpha-positive tumors have a poor prognosis. To screen and to identify environmental compounds that perturb the ERR signaling pathways could provide valuable information for potential therapeutic or preventive measures in the treatment of metabolic disease. For identifying ERR agonists, ERR cell line (provided by NTP) has been used to screen Tox21 10K library.
The ERR cells were dispensed at 2,000 cells/5 ul/well in 1536-well white plates using a Multidrop dispenser. After the assay plates were incubated at a 37 C/5% CO2 incubator for 6 hours, 23 nL of compounds dissolved in DMSO, positive and negative controls or DMSO only was transferred to the assay plate by a pin tool. The plates were incubated at 37 C for 18 hours. 4 ul/well of One-Glo reagent was added into the assay plates using a Flying Reagent Dispenser. After 30-minute incubation at room temperature, the luminescence intensity in the plates was measured using a ViewLux plate reader.
On the % scale 0 is the no-effect control and ±100 the full control effect.

| Structure (SMILES) | activity change, positive = activation |
| --- | --- |
| Cc1cc(O)ccc1Cl | 6.83% (inactive) |
| O=[N+]([O-])c1cc([As](=O)(O)O)ccc1O | -1.93% (inactive) |
| CNCC(O)c1ccc(O)cc1 (stereo not given) | 12.7% (inactive) |
| O=C(O)Cc1ccccc1 | -0.0869% (inactive) |
| O=C(O)c1cc(Oc2ccc(C(F)(F)F)cc2Cl)ccc1[N+](=O)[O-] | 9.01% (inactive) |
| [N-]=[N+]=CC(=O)OC[C@H](N)C(=O)O | 3.09% (inactive) |
| COC(C)(C)CCCC(C)C/C=C/C(C)=C/C(=O)OC(C)C (stereo not given) | 0.0177% (inactive) |
| Nc1nc(N)nc(NC2CC2)n1 | 7.96% (inactive) |
| CC(C)c1cccc(C(C)C)c1O | -0.995% (inactive) |

Same assay, conditions: ERR reporter cell line, ONE-Glo luciferase, 18 h; at 92.4 µM (top of the series)

| Structure (SMILES) | activity change, positive = activation |
| --- | --- |
| C=C(C)C(=O)OCC(CC)CCCC (stereo not given) | -78.2% (inactive) and 4.6% (inactive) |
| C=CC#N | 0.57% (inactive) and 1.17% (inactive) |
| OCCCCO | 2.81% (inactive) and 0.133% (inactive) |
| Cc1cc(O)ccc1Cl | 0.807% (inactive) and 6.83% (inactive) |
| O=[N+]([O-])c1cc([As](=O)(O)O)ccc1O | -21.2% (inactive) and 4.02% (inactive) |
| CNCC(O)c1ccc(O)cc1 (stereo not given) | 2.21% (inactive) |
| Cc1cccc(N)c1 | 7.86% (inactive) and 1.47% (inactive) and 12% (inactive) |
| OC[C@@H](O)[C@H]1O[C@@H]2O[C@H](C(Cl)(Cl)Cl)O[C@@H]2[C@H]1O | 4.33% (inactive) and 6.3% (inactive) |
| C=CC(=O)OCC(CC)CCCC (stereo not given) | 0.98% (inactive) and -12% (inactive) |
| ClC(Cl)c1ccccc1 | 8.64% (inactive) and 1.48% (inactive) |
| CN(C)C(=O)Cl | 5.68% (inactive) and 6.16% (inactive) |
| O=[N+]([O-])c1ccc(Cl)c(Cl)c1 | -0.469% (inactive) and -6.92% (inactive) |
| O=C(O)Cc1ccccc1 | -3.48% (inactive) |
| Cc1ccc(N=C=O)cc1N=C=O | 1.23% (inactive) and -0.244% (inactive) and 4.95% (inactive) |
| O=C(O)c1cc(Oc2ccc(C(F)(F)F)cc2Cl)ccc1[N+](=O)[O-] | -1% (inactive) and -14.6% (inactive) and -4.43% (inactive) |
| CCOc1ccc(N)cc1 | -23.9% (inactive) and -14.2% (inactive) |

| Structure (SMILES) | activity change, positive = activation |
| --- | --- |
| [N-]=[N+]=CC(=O)OC[C@H](N)C(=O)O | 5.95% (inactive) |
| CN(C)NC(=O)CCC(=O)O | 4.6% (inactive) and 12.8% (active) |
| Cl[C@H]1OCCO[C@@H]1Cl | -1.08% (inactive) and -4.01% (inactive) |
| COC(C)(C)CCCC(C)C/C=C/C(C)=C/C(=O)OC(C)C (stereo not given) | -14.1% (inactive) |
| Cc1ccc(O)c(C)c1 | -0.712% (inactive) and 11.3% (inactive) |
| Nc1nc(N)nc(NC2CC2)n1 | -4.5% (inactive) and 0.923% (inactive) |
| Nc1ncc([N+](=O)[O-])s1 | 2.32% (inactive) and 6.46% (inactive) |
| COC(=O)Nc1cccc(OC(=O)Nc2cccc(C)c2)c1 | 26.6% (active) and 34.9% (active) |
| CNC(=O)O/N=C/C(C)(C)SC | 5.2% (inactive) and 5.41% (inactive) |
| CCSC(=O)N1CCCCCC1 | -10.2% (inactive) and -0.0309% (inactive) |
| Nc1cccc(Cl)c1 | 7.3% (inactive) and -16.4% (inactive) |
| OCc1ccco1 | 4.84% (inactive) |
| C=CCN=C=S | 10.8% (inactive) and 0.847% (inactive) |
| CC(C)(C)C(=O)CCl | 2.78% (inactive) and 6.55% (inactive) |
| CC(C)c1cccc(C(C)C)c1O | -9.76% (inactive) and -27.6% (inactive) |
